Test results reported in PubChem BioAssay (NCI).
Compounds without any hit were thinned out: in the full panel of roughly 79,000, 15% have a hit. Active and inactive are the calls of the source. No stated cut-off is given here; in the data, active means growth inhibition above about 70%; inactive means the rest.

Columns and labels:
[1] = NCI Yeast Anticancer Drug Screen. Data for the rad52 strain (AID 147);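 further: 0% = growth of vehicle-treated control cultures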; conditions: S. cerevisiae rad52 mutant growth inhibition, active compounds read high
In short: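 Measured: yeast growth inhibition. System: strain with a defined DNA damage repair alteration. Reference: vehicle-treated control cultures.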

[2] = NCI Yeast Anticancer Drug Screen. Data for the wt1 strain (AID 149);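 further: 0% = growth of vehicle-treated wt1 cultures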; conditions: S. cerevisiae wt1 strain (SPY 50644) growth inhibition, active compounds read high
In short: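 Yeast wt1 strain exposed to compounds; growth inhibition measured relative to vehicle-treated controls.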

[3] = NCI Yeast Anticancer Drug Screen. Data for the rad50EPP+ strain (AID 151);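 further: 0% = growth of vehicle-treated control cultures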; conditions: S. cerevisiae rad50 mutant strain, active compounds read high
In short: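 One strain with a rad50 alteration (rad50EPP+) was compound-treated, its growth then compared to that of vehicle controls.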

[4] = NCI Yeast Anticancer Drug Screen. Data for the mgt1 strain (AID 153); conditions: S. cerevisiae mgt1 mutant growth inhibition, active compounds read high
In short: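 After exposure of the mgt1 yeast mutant to compound, growth was measured and reported as inhibition compared with vehicle controls.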

[5] = NCI Yeast Anticancer Drug Screen. Data for the rad50 strain (AID 155);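 further: 0% = growth of vehicle-only cultures of the same strain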; conditions: S. cerevisiae rad50 strain growth inhibition, active compounds read high
In short: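 Yeast carrying a defined DNA repair defect were exposed to test compounds, and growth was compared with vehicle-treated controls to give percent inhibition.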

[6] = NCI Yeast Anticancer Drug Screen. Data for the mec2-1 strain (AID 157); conditions: S. cerevisiae mec2-1 strain, active compounds read high
In short: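 Test agents were screened against the mec2-1 yeast strain, with defined DNA repair or cell cycle alteration. Growth was scored as inhibition against vehicle-only controls.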

[7] = NCI Yeast Anticancer Drug Screen. Data for the rad14 strain (AID 159);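 further: 0% = growth of vehicle-treated control cultures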; conditions: S. cerevisiae rad14 strain growth inhibition, active compounds read high
In short: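 Yeast cells carrying a defined DNA-repair defect were exposed to compounds, and growth inhibition was calculated relative to vehicle-treated control cultures.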

[8] = NCI Yeast Anticancer Drug Screen. Data for the sgs1 mgt1 strain (AID 161);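 further: 0% = growth of cultures given vehicle only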; conditions: S. cerevisiae sgs1 mgt1 strain, active compounds read high
In short: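 Mutant yeast exposed to compound; growth scored against vehicle-only wells.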

[9] = NCI Yeast Anticancer Drug Screen. Data for the CLN2oe strain (AID 163);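 further: 0% = growth of vehicle-only control cultures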; conditions: S. cerevisiae CLN2oe strain, active compounds read high
In short: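 Here, growth inhibition in a cell-cycle-altered yeast strain after compound exposure was quantified against vehicle control growth.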

[10] = NCI Yeast Anticancer Drug Screen. Data for the cln2 rad14 strain (AID 165);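 further: 0% = growth equal to vehicle treated cultures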; conditions: S. cerevisiae cln2 rad14 strain, active compounds read high
In short: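 Growth of compound-exposed yeast (cln2 rad14 genotype) measured and expressed as inhibition relative to vehicle.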

[11] = NCI Yeast Anticancer Drug Screen. Data for the bub3 strain (AID 167); conditions: S. cerevisiae bub3 mutant strain, active compounds read high
In short: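 Compounds were applied to a genetically altered yeast strain carrying a cell-cycle control defect. Growth inhibition was scored against vehicle-treated controls.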

[12] = NCI Yeast Anticancer Drug Screen. Data for the wt2 strain (AID 169);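 further: 0% = growth of vehicle-treated yeast cultures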; conditions: S. cerevisiae wt2 strain growth inhibition, active compounds read high
In short: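 Genetically defined yeast strains from a DNA-repair/cell-cycle panel were used. Compound-exposed yeast growth was measured, and the inhibition was calculated relative to vehicle treatment.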

[13] = NCI Yeast Anticancer Drug Screen. Data for the mlh1 strain (AID 171);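 further: 0% = growth of vehicle-treated control cultures of the same strain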; conditions: S. cerevisiae mlh1 strain growth inhibition, active compounds read high
In short: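 Here the genetically defined yeast mutant is grown with each compound, and the extent to which its growth falls below that of vehicle-exposed cells is reported.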

[14] = NCI Yeast Anticancer Drug Screen. Data for the sgs1 strain (AID 173);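 further: 0% = growth of vehicle-only control cultures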; conditions: S. cerevisiae sgs1 mutant, active compounds read high
In short: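 Relative growth inhibition, referenced to vehicle, was determined in a yeast strain with a defined alteration affecting DNA damage repair or cell cycle control after compound exposure.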

[15] = NCI Yeast Anticancer Drug Screen. Data for the mlh1 rad18 strain (AID 175); conditions: S. cerevisiae mlh1 rad18 strain growth inhibition, active compounds read high
In short: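 In this whole-cell yeast screen, a strain with altered DNA damage repair is challenged with compound, and its growth is measured against matched vehicle-treated controls.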

[16] = NCI Yeast Anticancer Drug Screen. Data for the rad18 strain (AID 177); conditions: S. cerevisiae rad18 mutant growth inhibition, active compounds read high
In short: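 Screen uses a yeast strain with a defined lesion in DNA damage repair; compound effect is read as loss of growth compared to untreated vehicle cultures.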

[17] = at 5.0 µM (retest, dose inferred, filed as 0.5)
[18] = at 50.0 µM (retest, dose inferred, filed as 5.0)

Measured: growth inhibition

O=C1C(Nc2ccccc2)=C(Oc2ccccc2)C(=O)c2ccccc21
inactive: [1]; at 1.2 µM -3% | [1]; at 3.7 µM -6% | [1]; at 11.0 µM 1% | [1]; at 33.0 µM 23% | [1]; at 100.0 µM 32% | [2]; at 1.2 µM 3% | [2]; at 3.7 µM -10% | [2]; at 11.0 µM 7% | [2]; at 33.0 µM -4% | [2]; at 100.0 µM 14% | [3]; at 1.2 µM 5% | [3]; at 3.7 µM 20% | [3]; at 11.0 µM 28% | [3]; at 33.0 µM 58% | [3]; at 100.0 µM 60% | [4]; at 1.2 µM 5% | [4]; at 3.7 µM -2% | [4]; at 11.0 µM 2% | [4]; at 33.0 µM 1% | [4]; at 100.0 µM -1% | [5]; at 1.2 µM -6% | [5]; at 3.7 µM -11% | [5]; [17] -1% | [5]; at 11.0 µM -5% | [5]; at 33.0 µM 27% | [5]; [18] 26% | [5]; at 50.0 µM 23.7% | [5]; at 100.0 µM 38% | [6]; at 1.2 µM 2% | [6]; at 3.7 µM 1% | [6]; [17] 3% | [6]; at 11.0 µM 6% | [6]; at 33.0 µM 3% | [6]; [18] 20% | [6]; at 50.0 µM 24.4% | [6]; at 100.0 µM 2% | [7]; at 1.2 µM 13% | [7]; at 3.7 µM 0% | [7]; at 11.0 µM 4% | [7]; at 33.0 µM 9% | [7]; at 100.0 µM -15% | [8]; [17] -2% | [8]; [18] 17% | [8]; at 50.0 µM 16.4% | [9]; at 1.2 µM -6% | [9]; at 3.7 µM -2% | [9]; at 11.0 µM 1% | [9]; at 33.0 µM -1% | [9]; at 100.0 µM -4% | [10]; [17] -7% | [10]; [18] 1% | [10]; at 50.0 µM 5.25% | [11]; at 1.2 µM 3% | [11]; at 3.7 µM 9% | [11]; [17] 16% | [11]; at 11.0 µM 23% | [11]; at 33.0 µM 55% | [11]; [18] 59% | [12]; at 1.2 µM -10% | [12]; at 3.7 µM 0% | [12]; at 11.0 µM 11% | [12]; at 33.0 µM 35% | [12]; at 100.0 µM 29% | [13]; at 1.2 µM -5% | [13]; at 3.7 µM 0% | [13]; at 11.0 µM 1% | [13]; at 33.0 µM 0% | [13]; at 100.0 µM 0% | [14]; at 1.2 µM -7% | [14]; at 3.7 µM -2% | [14]; at 11.0 µM 3% | [14]; at 33.0 µM 15% | [14]; at 100.0 µM 16% | [15]; [17] -3% | [15]; [18] 30% | [15]; at 50.0 µM 58.8% | [16]; at 1.2 µM -4% | [16]; at 3.7 µM 4% | [16]; at 11.0 µM 4% | [16]; at 33.0 µM 14% | [16]; at 100.0 µM 1%
active: [11]; at 50.0 µM 82.5% | [11]; at 100.0 µM 70%

CCC(=O)Oc1c(Cl)cc(Cl)c2ccccc12
active: [15]; [18] 77% | [16]; at 100.0 µM 73%
inactive: [1]; at 1.2 µM -2% | [1]; at 3.7 µM -2% | [1]; at 11.0 µM -1% | [1]; at 33.0 µM 4% | [1]; at 100.0 µM 54% | [2]; at 1.2 µM -4% | [2]; at 3.7 µM -4% | [2]; at 11.0 µM -4% | [2]; at 33.0 µM -6% | [2]; at 100.0 µM 13% | [3]; at 1.2 µM -2% | [3]; at 3.7 µM 4% | [3]; at 11.0 µM 10% | [3]; at 33.0 µM 15% | [3]; at 100.0 µM 49% | [4]; at 1.2 µM -8% | [4]; at 3.7 µM -10% | [4]; at 11.0 µM -2% | [4]; at 33.0 µM 3% | [4]; at 100.0 µM 28% | [5]; at 1.2 µM -5% | [5]; at 3.7 µM -4% | [5]; [17] 8% | [5]; at 11.0 µM -1% | [5]; at 33.0 µM 5% | [5]; [18] -53% | [5]; at 50.0 µM 20.1% | [5]; at 100.0 µM 35% | [6]; at 1.2 µM -2% | [6]; at 3.7 µM -2% | [6]; [17] -9% | [6]; at 11.0 µM -2% | [6]; at 33.0 µM 0% | [6]; [18] -1% | [6]; at 50.0 µM -8.5% | [6]; at 100.0 µM 32% | [7]; at 1.2 µM -7% | [7]; at 3.7 µM -4% | [7]; at 11.0 µM 0% | [7]; at 33.0 µM 9% | [7]; at 100.0 µM 39% | [8]; [17] -9% | [8]; [18] 49% | [8]; at 50.0 µM 32% | [9]; at 1.2 µM -5% | [9]; at 3.7 µM -2% | [9]; at 11.0 µM -7% | [9]; at 33.0 µM -6% | [9]; at 100.0 µM 22% | [10]; [17] -16% | [10]; [18] 18% | [10]; at 50.0 µM 15.2% | [11]; at 1.2 µM -4% | [11]; at 3.7 µM -6% | [11]; [17] 2% | [11]; at 11.0 µM -9% | [11]; at 33.0 µM -12% | [11]; [18] -5% | [11]; at 50.0 µM 12.1% | [11]; at 100.0 µM 3% | [12]; at 1.2 µM -4% | [12]; at 3.7 µM -5% | [12]; at 11.0 µM -5% | [12]; at 33.0 µM -5% | [12]; at 100.0 µM 20% | [13]; at 1.2 µM -2% | [13]; at 3.7 µM -2% | [13]; at 11.0 µM 0% | [13]; at 33.0 µM 10% | [13]; at 100.0 µM 38% | [14]; at 1.2 µM -4% | [14]; at 3.7 µM -3% | [14]; at 11.0 µM 2% | [14]; at 33.0 µM 9% | [14]; at 100.0 µM 43% | [15]; [17] -10% | [15]; at 50.0 µM 10.9% | [16]; at 1.2 µM -3% | [16]; at 3.7 µM 1% | [16]; at 11.0 µM 1% | [16]; at 33.0 µM 5%
